# This is a sample that favours compounds with a hit; in the whole collection about 2.7% have one here.
# TrxR1 inh: qHTS Assay for Inhibitors of Mammalian Selenoprotein Thioredoxin Reductase 1 (TrxR1): qHTS; recombinant rTrxR1, NADPH fluorescence consumption, selenite substrate; actives 1% (n = 390,000); Thioredoxin reductase 1, cytoplasmic (Rattus norvegicus), O89049; AID 588453, 2011; Potency, µM (doses to about 114 µM), without a hit: at the top dose activity change, negative = inhibition, most hits filed as inhibitors; further: on the % scale 0 is the no-effect control and ±100 the full control effect; nearly all actives have a fitted effect of over 65% in size
#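 Rat TrxR1 (90 nM in the dispensed reagent) was pre-reduced with 400 uM NADPH for 5 min at room temperature, then incubated with compound for 15 min. After 400 uM selenite was added, NADPH fluorescence (Ex 340/Em 450 nm) was followed for 8 min.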
# HEK293 tox: qHTS of GLP-1 Receptor Inverse Agonists: Cytotox Screen; HEK293 cAMP-luciferase reporter cells, luminescence, 24 h; Potency, µM (top dose mostly 38.3 µM), inactives show at the top dose activity change, negative = inhibition, most hits filed as inhibitors; actives 0.13% (n = 410,000); AID 624418, 2012;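 further: loss of luciferase light is scored as toxicity; on the % scale 0 is the no-effect control and ±100 the full control effect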
#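 Step one: seed cells (200 cells/uL, DMEM with 10% Nu serum, 1% pen-strep). Step two: 12-hour incubation at 37 deg C. Step three: pin 23 nL compound, incubate 24 hr. Step four: add luciferase reagent, read luminescence 12 min later.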
# TrxR1 substrate: qHTS Assay for Substrates of Mammalian Selenoprotein Thioredoxin Reductase 1 (TrxR1): qHTS | actives 0.01% (n = 390,000) | purified TrxR1 substrate turnover, NADPH consumption readout | Thioredoxin reductase 1, cytoplasmic (Rattus norvegicus), O89049 | Potency, µM (top dose mostly 114 µM), without a hit: top-dose activity change, negative = substrate turnover; further: on the % scale 0 is the no-effect control and ±100 the full control effect; nearly all actives have a fitted effect of over 50% in size
#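 Rat TrxR1, dispensed at 90 nM, was prereduced with 400 uM NADPH (final) for 5 min at ~22 deg C, then incubated with compound 15 min before 400 uM selenite. A first-read NADPH fluorescence drop versus no-compound background flagged substrates.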
# GLP-1R agonist: qHTS of GLP-1 Receptor Agonists | HEK293 GLP-1R CRE-luciferase, luminescence, 4-6 h; cells express a hypersensitive GLP-1R form | AID 624172, 2012 | actives 0.007% (n = 380,000) | Potency, µM (highest dose often 45.6 µM), for inactives: at the top dose activation, usual class: activators; further: % of control where 0% means no effect
# Target sequence (P43220 whole entry, looked up): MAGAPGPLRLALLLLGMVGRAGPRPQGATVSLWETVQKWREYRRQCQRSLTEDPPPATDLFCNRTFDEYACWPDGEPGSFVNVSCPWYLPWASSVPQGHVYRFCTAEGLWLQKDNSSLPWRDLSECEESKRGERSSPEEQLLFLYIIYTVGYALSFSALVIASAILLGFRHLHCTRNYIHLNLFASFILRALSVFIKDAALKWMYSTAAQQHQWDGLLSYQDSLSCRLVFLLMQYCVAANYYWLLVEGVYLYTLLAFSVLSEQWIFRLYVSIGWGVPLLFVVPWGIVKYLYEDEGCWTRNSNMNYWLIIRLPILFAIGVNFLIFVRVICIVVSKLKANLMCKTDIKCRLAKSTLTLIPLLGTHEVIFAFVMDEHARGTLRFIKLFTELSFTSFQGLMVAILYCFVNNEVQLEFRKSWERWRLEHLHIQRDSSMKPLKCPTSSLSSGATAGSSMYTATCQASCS
# GLP-1R inv ag: qHTS of GLP-1 Receptor Inverse Agonists (Inhibition Mode); Glucagon-like peptide 1 receptor (Homo sapiens), P43220; HEK293 GLP-1R CRE-luciferase, luminescence, 24 h; GLP-1R form is constitutively active; Potency, µM (highest dose often 38.3 µM), without a hit: top-dose activity change, negative = inhibition, hits mostly inhibitors; actives 1.6% (n = 410,000); further: on the % scale 0 is the no-effect control and ±100 the full control effect; nearly all actives have a fitted effect of over 55% in size
#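 Luminescence readout: a drop in cAMP-driven luciferase signal flags inverse agonism at a constitutively active GLP-1R stably expressed in HEK293. Compound exposure lasted 24 hr at 37 deg C, 5% CO2.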
# mIDH1 inhibitor: qHTS for Inhibitors of mutant isocitrate dehydrogenase 1 (IDH1): qHTS. Isocitrate dehydrogenase [NADP] cytoplasmic (Homo sapiens), O75874. IDH1-R132H enzyme, NADPH consumption, diaphorase/resazurin fluorescence. Potency, µM (series often up to 76.6 µM), inactives show at the top dose activity change, negative = inhibition, most hits filed as inhibitors. actives 0.093% (n = 390,000). AID 602179, 2012; further: on the % scale 0 is the no-effect control and ±100 the full control effect; nearly all actives have a fitted effect of over 65% in size
#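 IDH1-R132H (0.5 ug/mL dispensed) in pH 7.5 Tris buffer was preincubated 30 min with compound, then given a substrate mix of 0.016 mM NADPH and 2 mM alpha-KG for 80 min at room temperature; remaining NADPH was read by diaphorase/resazurin fluorescence.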
# Active calls of the source: *; u = inconclusive; x = no result shown; ! = not active in a repeat; [ ] = remark or other dose. The call rests on the fitted dose curve; in most records, active means well fitted curve in the direction sought with a large enough effect; inconclusive means small, poorly fitted or top-dose-only effect, or another doubt; inactive means no such curve, though single readings can be large; an effect the other way counts as inactive or inconclusive. Potency means the concentration at half of the fitted maximal effect.
SMILES,TrxR1 inh,HEK293 tox,TrxR1 substrate,GLP-1R agonist,GLP-1R inv ag,mIDH1 inhibitor
Clc1ccccc1CSc1nc2ccncc2[nH]1,25%,-3%,4%[57.1 µM],5%,-2%,-4%
Cc1cc(NC(=O)CSc2nc3c(sc4ccccc43)c(=O)n2CCCN2CCOCC2)n[nH]1,7%,5µM*,6%,19%,0%,-2%
CCOc1ccccc1CN1CCN(Cc2cc3ccccc3[nH]2)CC1CCO (stereo unspecified),-3%[57.1 µM],-25%,-3%[57.1 µM],13%,10µM*,-2%
Cc1ccc(N2NC(=O)/C(=C\c3cc4c(cc3[N+](=O)[O-])OCO4)C2=O)cc1C,18µM*,2%,6%,-12%,4%,2%
CC(=O)N(CCCN(C)C)CCC(C)CCC=C(C)C (stereo unspecified),18%,1%,8%,-1%,4µM*,5%
Cc1ccc(CCNC(=O)CCSCc2ccccc2F)cc1,20%[57.1 µM],0%,-1%[57.1 µM],x,3%,3%
Cc1ccc(C(=O)NCC(c2ccco2)N2CCc3ccccc3C2)cc1C (stereo unspecified),19%,-4%,4%,-3%,11µM*,3%
CCn1c(=O)c(C(=O)CN(C)Cc2ccc(F)cc2)c(N)n(Cc2ccccc2)c1=O,8%[57.1 µM],-17%,1%[57.1 µM],-1%,8.9µM*,-2%
Cc1nnc(N2CCN(c3cccc(C(F)(F)F)c3)CC2)c2c1nnn2Cc1ccccc1,74%,2%,34%,x,-11%,17%
CC(=O)c1cccc(NC(=O)Cn2cc(C(=O)c3cccc(Cl)c3)c(=O)c3ccc(C)nc32)c1,14%,3%,1%,2%,-1%,-6%
O=C(Cn1c(=O)nc(-c2ccccc2)c2ccccc21)Nc1ccc(Cl)c(C(F)(F)F)c1,16%[57.1 µM],-9%,8%[57.1 µM],x,9%,-10%
O=C(c1ccc2nc(-c3ccccc3)c(-c3ccccc3)nc2c1)N1CCCCC1,-16%,5%,22%,4%,2.5µM*,-4%
COC(=O)c1c(C)[nH]c(/C=N/Nc2ccccc2)c1C,-44%,0%,2%[57.1 µM],25%,10µM*,-1%
Cc1ccccc1Nc1nc(NCc2ccco2)c2ccccc2n1,28%[57.1 µM],u,3%[57.1 µM],-1%,4µM*,-4%
Cc1ccc2oc(-c3ccc(Cl)c(NC(=O)c4cc5ccccc5o4)c3)nc2c1,7%,1%,10%,x,-19%,-13%
Oc1cccc2c(CC(O)c3c[nH]c4ccccc34)ccnc12 (stereo unspecified),-18%,x,-8%,x,x,x
O=C(C[N+]12CCCc3cccc(c31)CCC2)c1ccccc1,u,x,-3%,x,x,x
O=CC(=O)c1ccc(Cl)cc1,-8%,x,3%,x,x,x
Cc1ccc(C(=O)N/C(=C/c2ccco2)C(=O)Nc2cccc(C)c2)cc1,-29%,1%,-2%,10%,-18%,2%
CCCCN(CC)C(=O)CSc1c2c(nc3ccc(Cl)cc13)CCCC2,0%,u,-2%,x,10µM*,-8%
O=C(NNc1ccccc1)/C(=C\c1cccnc1)NC(=O)c1ccccc1,7%,0%,1%,8%,3.5µM*,0%
CCCN1CNc2c(c(=O)[nH]c(=S)n2CCc2ccc(Cl)cc2Cl)C1,2%,x,-3%,x,x,x
O=C(Nc1sc2c(c1C(=O)NCc1cccnc1)CCCC2)c1ccco1,131%[57.1 µM],2%,44%,19%,0%,0%
COc1ccc(CCNC(=O)Cn2nc(C)n3c(cc4occc43)c2=O)cc1OC,3%,2%,1%,x,10%,0%
CCc1[nH]c(=O)[nH]c1C(C)S(=O)(=O)c1ccc(C)cc1 (stereo unspecified),1.1µM*,7%,12%[57.1 µM],2%,7%,-5%
SMILES,TrxR1 inh,HEK293 tox,TrxR1 substrate,GLP-1R agonist,GLP-1R inv ag,mIDH1 inhibitor
Cc1cccc(NC(=S)N=Nc2c(O)[nH]c3ccccc23)c1,-19%,10µM*,-16%,-1%,10µM*,-4%
CCc1nc2ccc(C(=O)NCc3ccc4c(c3)OCO4)cn2c1N(CCC(C)C)CCN(C)C,x,u,x,-7%,u,x
Cc1c(Nc2cc(Cl)c3nonc3c2[N+](=O)[O-])c(=O)n(-c2ccccc2)n1C,0.63µM*,u,-7%[57.1 µM],-5%,u,9%
COc1ccc(C(C)=O)cc1COC(=O)c1c(C)noc1C,35µM*,-18%,-5%,20%,1%,6%
CCN(Cc1ccccc1)c1ccc(/C=N/N=C(N)N)cc1,-5%,-25%,26%,-18%,10µM*,-2%
CCc1c(C(C)S(=O)(=O)c2ccc(C)cc2)[nH]c(=O)n1-c1ccc(C)cc1 (stereo unspecified),u,3%,1%[57.1 µM],-11%,-2%,-1%
Cn1cccc1CC(=O)N/N=C/C=C/c1ccco1,50µM*,-8%,-4%,-1%,0%,5%
COc1ccc(S(=O)Cc2ccc(C(=O)N3CCN(c4cccc(C)c4C)CC3)o2)cc1 (stereo unspecified),9%,2%,3%,-5%,7.1µM*!,-1%
O=[N+]([O-])c1cnc(Sc2ccncn2)c([N+](=O)[O-])c1,x,u,x,-4%,-4%,-8%
CC(C)(C)OC(=O)N1CCC(c2c(C(=O)NCc3ccc4c(c3)OCO4)cnn2-c2ccc(F)cc2F)CC1,19%,1%,1%,x,u,8%
CCc1ccc(OCC(=O)Nc2ccc(S(=O)(=O)N3CCCC3)cc2)c(Br)c1,11%,-28%,4%,-17%,-2%,-1%
